# Assay results from PubChem BioAssay AID686978 (National Center for Advancing Translational Sciences (NCATS), 2013).
# Screen size: about 420,000 compounds; about 64,000 (15%) were called active. Another 27% or so got no clear call; they are omitted. Calls come from the whole dose curve; as a rule, active = well fitted inhibition curve with a large enough effect; inconclusive = small, poorly fitted or top-dose-only effect; inactive = flat fitted curve, though single readings scatter. Only a sample is shown. Where a call stands in place of a potency, no number is given.
# Test: qHTS for Inhibitors of human tyrosyl-DNA phosphodiesterase 1 (TDP1): qHTS in cells in absence of CPT; note: nearly all actives have a fitted effect of over 55% in size
# Details: DT40 Tdp1-/- hTDP1 cells, no CPT, ATP luminescence, 48 h; activity change, negative = growth inhibition: at 46.2 µM (top of the series)
# Summary of the method: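 DT40 Tdp1-/-;hTDP1 cells, no CPT (DMSO vehicle only), 400 cells/well; compounds pin-transferred; ≥48 hr, 37 °C; CellTiter-Glo 30 min RT dark, luminescence read.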
# Potency is the fitted concentration of half-maximal effect.
row,Structure (SMILES),Potency
1,CCCCN(C)CCNC(=O)CSCc1ccc(C)cc1,inactive
2,Cc1ccc(CCC(=O)Nc2ncc(Cc3cc(Cl)ccc3Cl)s2)o1,0.58 µM (active)
3,O=C(OCc1cc2ccccc2[nH]c1=O)c1cccnc1,inactive
4,COc1ccc(-c2csc(Nc3ccc(O)cc3)n2)cc1,6.51 µM (active)
5,CN1C(=O)C(CC(N)=O)N(NC(=O)c2ccc(Cl)cc2)C1=S (configuration not stated),inactive
6,O=C(N/N=C/c1c(Cl)[nH]c2ccccc12)c1sc2ccccc2c1Cl,13 µM (active)
7,COc1ccc(-c2csc(NC(=O)c3ccc(N4C(=O)CCC4=O)cc3)n2)cc1OC,inactive
8,O=C(COC(=O)c1ccccc1Br)Nc1nnc(-c2ccccc2)o1,inactive
9,COc1ccc(S(=O)(=O)n2cnc3ccccc32)c(C)c1,10.3 µM (active)
10,CCN1C[C@@H]2[C@@H]3C(=O)N(C)C(=O)[C@@H]3[C@](C)(C1=O)N2C(=O)c1ccccc1,inactive
11,Nc1ncnc2c1ncn2[C@@H]1O[C@H](C(=O)NCC(F)(F)F)[C@@H](O)[C@H]1O,inactive
12,O=S(=O)(c1ccc(Sc2nnc3ccccn23)nc1)N1CCOCC1,inactive
13,CS(=O)(=O)N1CCC2(CC1)CN(Cc1ccccc1)C2,inactive
14,COc1c(C(C)C)oc2cc3oc(=O)ccc3cc12,inactive
15,CSc1ccc(S(=O)(=O)N2CCC(C(=O)NCCc3ccccc3)CC2)cc1,inactive
16,COc1ccc(C2(Nc3cccc(F)c3)C(=O)c3ccccc3C2=O)cc1,inactive
17,COc1cc2sc(C)nc2cc1C,inactive
18,Cc1ccc(-n2ccc(=O)c(C(=O)O)n2)cc1,inactive
19,C=CCOC(=O)N1CCC2CC1c1cc(-c3ccc(OC)cc3)ccc12 (configuration not stated),16.4 µM (active)
20,COc1ccccc1-c1nc(N2CCN(C)CC2)c2ccccc2n1,inactive
21,CCNC(=O)C1(C)CCN(C(=O)c2ccccc2)C1 (configuration not stated),inactive
22,CCn1c(SCC(=O)NC2CCCC2)nnc1-c1ccoc1C,inactive
23,COc1ccc(OC)c(NC(=O)c2ccc3c(c2)C(=O)N(c2ccc(OC(C)=O)cc2)C3=O)c1,inactive
24,COc1ccc(OC)c(NC(=O)C2(C)CCN2C(=O)Cc2ccccc2)c1 (configuration not stated),inactive
25,CC(=O)c1ccccc1OCc1ccc(C(=O)c2ccccc2)cc1,16.4 µM (active)
26,O=C1c2ccccc2S(=O)(=O)N1CC(O)Cn1c2ccccc2c2ccccc21 (configuration not stated),inactive

row,Structure (SMILES),Potency
1,Cc1ccc(S(=O)(=O)NC2CCCCCC2)cc1C(N)=O,inactive
2,CCCC/S(C)=N/S(=O)(=O)c1ccc(C)cc1 (configuration not stated),inactive
3,CCOc1ccc(C2C(C(=O)NC)=C(C)Nc3nc4ccccc4n32)cc1OC (configuration not stated),inactive
4,C=CCNC(=S)N/N=C/c1ccc(C)s1,7.31 µM (active)
5,COc1ccccc1OCCC(=O)OCC(=O)NCc1ccccc1,inactive
6,CCOC(=O)c1sc(NC(=O)CSc2n[nH]c(CC)n2)nc1C,inactive
7,COc1ccc(CNc2nc(-c3ccccc3)nn2C(=O)c2ccccc2OC)cc1,18.4 µM (active)
8,N#C/C(=C\C1=C(N2CCOCC2)C(=C\c2ccccc2)/CC1)C(=O)Nc1ccccc1F,14.6 µM (active)
9,CCCc1cc(-c2n[nH]c(=S)n2Cc2ccccc2)cs1,29.1 µM (active)
10,Cc1c(O)cc(O)c2c(=O)c(-c3ccc(O)cc3)coc12,inactive
11,CCOC(=O)NCc1ccc2c(c1)OCO2,inactive
12,CC(=O)Nc1ccc(C(=O)NNC(=O)CCCCC(=O)NNC(=O)c2ccc(NC(C)=O)cc2)cc1,inactive
13,CSc1ccc(S(=O)(=O)NC2CCCCC2)cc1,inactive
14,Cc1ccc(S(=O)(=O)N(C)CC(=O)NC2CCCC2)cc1,inactive
15,COc1ccc(C(=O)Oc2ccc(-c3nnco3)cc2)cc1S(=O)(=O)N1CCOCC1,inactive
16,COc1cc2c(cc1CNC[C@H]1O[C@@H](n3cnc(C(N)=O)n3)[C@H](O)[C@@H]1O)OCO2,inactive
17,O=C(COc1ccccc1F)NC1CC1,inactive
18,CCCN1C(=O)C(Cc2nc3ccccc3c(=O)n2-c2ccccc2)c2cc(C)ccc21 (configuration not stated),inactive
19,NC(=O)CSc1c[nH]c2ccccc12,inactive
20,CN(CC(=O)Nc1ccc(F)c(F)c1F)C(=O)C1CC(=O)N(C2CCCC2)C1 (configuration not stated),inactive
21,COc1cc(C2C(C#N)=C(C)NC3=C2C(=O)CC(C)(C)C3)ccc1O (configuration not stated),inactive
22,O=C(NC(=O)c1ccccc1)NC(=O)c1ccccc1,inactive
23,CCOc1n[nH]c(-c2ccccc2)n1,inactive
24,COc1cccc(C(=O)Nc2nnc(S(=O)(=O)N(C)c3ccccc3)s2)c1,inactive
25,COc1ccc(C2N=C(N)N=C(N)N2c2ccccc2)cc1OC (configuration not stated),inactive
26,CC(C)c1ccc(S(=O)(=O)N2CCC3(CC2)OCCO3)cc1,inactive

row,Structure (SMILES),Potency
1,CCCn1c(=N)n(CC(O)COc2ccccc2OC)c2ccccc21 (configuration not stated),7.31 µM (active)
2,Cc1ncn(C23CC4CC(CC(O)(C4)C2)C3)n1,inactive
3,COc1ccc(OC)c(CCNC(=O)CCn2ccc3cc(S(=O)(=O)N4CCCC4)ccc32)c1,inactive
4,O=C(Nc1ccc2c(c1)OCCO2)C1CCCN(c2ncccn2)C1 (configuration not stated),inactive
5,COC(=O)CN1C(=O)[C@H]2[C@@H](/C=C/c3ccccc3)N3C(=O)CN(Cc4ccccc4)C(=O)[C@@]3(Cc3ccccc3)[C@H]2C1=O,inactive
6,Cc1ccc(S(=O)(=O)c2nc(NCCCn3ccnc3)sc2Cl)cc1,20.6 µM (active)
7,COc1cc(OC)cc(C(=O)N[C@H](C(=O)OCC(=O)NC(C)c2ccccc2)C(C)C)c1 (some centres not stated),inactive
8,CSc1ccc(CCNC(=O)c2cnn(-c3ccccc3)c2-n2cccc2)cc1,14.6 µM (active)
9,COc1cccc(/C=C2/SC(=S)N(CC(=O)NC3C=CS(=O)(=O)C3)C2=O)c1 (configuration not stated),inactive
10,CC(C)NC(=O)C(c1ccc(F)cc1)N(C(=O)CCC(=O)Nc1ccccn1)c1ccccc1F (configuration not stated),inactive
11,CCCN1Cc2cccc(C(=O)NCc3ccccc3)c2C1=O,inactive
12,O=C(CSc1n[nH]c(-c2cccs2)n1)N1CCCCC1,inactive
13,CC(=O)N/C(=C/c1ccc(Cl)cc1)C(=O)NCCc1c[nH]c2ccccc12,inactive
14,COc1ccccc1NC(=O)COC(=O)COc1ccccc1F,inactive
15,C=CCNc1nc(N)c([N+](=O)[O-])c(NC2CCCCC2)n1,inactive
16,c1ccc(-c2cn3cccnc3n2)cc1,inactive
17,O=C(CCc1cn(Cc2ccc(F)cc2)c2ccccc12)NC1CCCCC1,inactive
18,C=CCSc1nnc(NC(=O)c2ccc(NC(C)=O)cc2)s1,inactive
19,CC(NC(=O)c1ccco1)c1ccc2c(c1)OCO2 (configuration not stated),inactive
20,CCN1CCN(c2c(Cl)cccc2NC(=O)c2ccc(Br)o2)CC1,16.4 µM (active)
21,CCOCc1nnc(NC(=O)CCS(=O)(=O)Cc2ccccc2)s1,18.4 µM (active)
22,COc1ccccc1NC(=O)CSC1=Nc2ccccc2C2=NC(CC(=O)NCc3cccs3)C(=O)N12 (configuration not stated),20.6 µM (active)
23,COc1ccc(NC(=S)N2N=CCC2c2ccccc2)cc1 (configuration not stated),inactive
24,N/C(Cc1ccc([N+](=O)[O-])cc1)=N\OC(=O)C1CCCCC1,inactive
25,Cc1ccc(OCC(=O)N2CCN(S(=O)(=O)c3ccc(Cl)s3)CC2)cc1C,inactive
26,CN(C)CCN(C(=O)C1=COCCO1)c1nc2ccc(Cl)cc2s1,inactive

row,Structure (SMILES),Potency
1,Cc1cc2cc(CN(Cc3cccs3)Cc3nnnn3CC3CCCO3)c(=O)[nH]c2cc1C (configuration not stated),20.6 µM (active)
2,CCOC(=O)C1(Cc2cccc(OC)c2)CCN(C(C)COC)CC1 (configuration not stated),inactive
3,CN(CC(=O)O)C(=O)c1ccccc1,inactive
4,CCOC(=O)C1CCN(C(=O)Nc2cccc(OC)c2)CC1,inactive
5,c1ccc2c(Nc3ccncc3)nc(-c3ccc4c(c3)OCO4)nc2c1,14.6 µM (active)
6,C=CCN1C(=O)c2ccc(C(=O)N3CCC(C(=O)OCC)CC3)cc2C1=O,inactive
7,CC1C(=O)N(Cc2cn(CC3CCCCC3)nn2)CCS(=O)(=O)N1Cc1ccc(-c2cccc(N(C)C)c2)cc1 (configuration not stated),7.31 µM (active)
8,CCCCC1=CC2=CC(=O)C(C)(OC(=O)CC)C(=O)C2=CN1CCCOC(C)C (configuration not stated),inactive
9,COc1ccc(NC(=O)Nc2ccc3nc(C)c(C)nc3c2)cc1,inactive
10,COCCNC(=O)CCCn1c(=O)c2ccccc2n(Cc2cccc([N+](=O)[O-])c2)c1=O,inactive
11,COc1ccc(C2c3c(C)nn(-c4ccccc4)c3NC(=O)N2c2ccccc2)cc1 (configuration not stated),inactive
12,NC(=O)C1CCCN(CC(=O)N2CCN(c3ccccc3)CC2)C1 (configuration not stated),inactive
13,Cc1ccc(-c2cc(=O)c3ccc(F)cc3[nH]2)cc1,13 µM (active)
14,O=C(O)c1cc(S(=O)(=O)Nc2ccc3cn[nH]c3c2)ccc1Br,inactive
15,CN(Cc1cccs1)C(=O)Cc1c[nH]c2ccccc12,inactive
16,CCc1ccccc1N1C(=O)C2C3CC(=O)C(c4ccccc43)C2C1=O (configuration not stated),inactive
17,O=C1c2ccccc2C(c2nc3ccccc3[nH]2)N1c1ccccc1 (configuration not stated),inactive
18,CC(=O)c1cccc(OCC(=O)OCC(=O)Nc2cc(S(=O)(=O)N3CCCCC3)ccc2C)c1,inactive
19,CC(C)c1ccc(C(=O)OC2CCOC2=O)cc1 (configuration not stated),inactive
20,CCc1nccn1S(=O)(=O)c1cc(Br)ccc1Br,inactive
21,CN(C)C(=O)N=NC(=O)N(C)C,9.2 µM (active)
22,COc1ccc(C)cc1NC(=O)CCCN1C(=O)NC(C)(C)C1=O,inactive
23,COC(=O)[C@]1(C)N[C@H](c2ccc(-c3ccc(Cl)c(Cl)c3)cc2)[C@@H]2C(=O)N(C)C(=O)[C@@H]21,16.4 µM (active)
24,C=CCSc1nc(Cc2ccc(Cl)cc2)nc2ccccc12,inactive
